Test results taken from PubChem BioAssay AID2100 (National Center for Advancing Translational Sciences (NCATS), 2009).
Out of some 300,000 compounds screened, about 1,200 (0.4%) were called active. About 3% were inconclusive and are not listed. This is one part of a sample in which actives are shown more often than they occur. Calls follow the shape of the dose curve; as a rule, active = well fitted inhibition curve with a large enough effect; inconclusive = small, poorly fitted or top-dose-only effect, or another doubt; inactive = no such curve, though single readings can be large or run the other way.

target: Lysosomal alpha-glucosidase (Homo sapiens) (UniProt P10253); test: qHTS Assay for Inhibitors and Activators of Human alpha-Glucosidase Cleavage of Glycogen; conditions: recombinant GAA, glycogen substrate, Amplex Red glucose oxidase fluorescence; series mostly up to 76.3 µM; activity change, negative = inhibition: at the top concentration;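 also: the screen sought inhibitors and activators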;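 as to activity change, negative = inhibition: 0% = full enzyme reaction and -100% = no-enzyme basal signal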
Text: NIH Chemical Genomics Center [NCGC] NIH Molecular Libraries Probe Production Centers Network [MLPCN] MLPCN Grant: R03 MH084841-01 Assay Submitter (PI): Wei Zheng NCGC Assay Overview: Alpha-glucosidase is responsible for the hydrolysis of terminal, non-reducing 1,4-linked alpha-D-glucose residues, which releases alpha-D-glucose. It is a lysosomal hydrolase that is required for the degradation of a small percentage (1-3%) of cellular glycogen in humans. Deficiency of this enzyme results in glycogen-storage disease type II (GSDII), also referred to as Pompe disease, an autosomal recessive disorder. Structurally normal glycogen is accumulated in the lysosomes and cytoplasm in affected patients, primarily in muscle tissues. Excessive glycogen storage within lysosomes may interrupt normal functioning of other organelles and leads to cellular injury. In turn, this leads to enlargement and dysfunction of the entire organ involved (eg: cardiomyopathy and muscle weakness). It has been reported that the improper folding and trafficking of alpha-glucosidase resulting from genetic mutations may account for a significant number of Pompe patients. […] We optimized this alpha-glucosidase assay in 1536-well plate format for identification of novel small molecule inhibitors or activators with structures other than the sugar analogs in order to develop new pharmacological chaperones. Previous assays of alpha-Glucosidase have utilized a non-natural fluorescent substrate to probe enzyme activity. The present assay measures enzyme activity on glycogen using a coupled-assay system to glucose oxidase.
NCGC Assay Protocol Summary: This is an enzyme assay using glycogen from bovine liver (Sigma catalog #: G0885) as the substrate and recombinant human alpha-glucosidase as the enzyme preparation. Upon hydrolysis of the substrate, the glucose product can be detected using the Amplex Red Glucose Oxidase Assay Kit (Invitrogen catalog #: A22189). The product of this reaction can be read with a fluorescence plate reader with an excitation at 573 nm and an emission at 610 nm. Data were normalized to the controls for basal activity (without enzyme) and 100% activity (with enzyme). The AC50 values were determined from concentration-response data modeled with the standard Hill equation. Assay buffer for enzyme reaction: 50 mM citric acid (titrated with potassium phosphate to pH 5.0), 0.01% Tween-20 (pH 5.0 is an optimal condition for this enzyme assay) Assay buffer for Amplex Red reaction: Tris-HCl, pH 7.5 1536-well assay protocol for the alpha-glucosidase assay: (1) Add 2 ul/well alpha-glucosidase enzyme solution (4 nM final) (2) Add 23 nL compounds in DMSO solution. The final titration was 0.7 nM to 77 uM. (3) Add 1 ul of glycogen substrate solution (30 ug) (4) Incubate at 37 C for 40 min (5) Add 2 ul tris-HCl buffer with Amplex Red reagents (6) Incubate 45 min at room temperature. (7) Detect the assay plate in a ViewLux plate reader (PerkinElmer) with Ex=573 nm and Em=610nm. Keywords: Alpha-glucosidase, Pompe Disease, pharmacological chaperone, chaperone therapy, high throughput screening, alpha-glucosidase inhibitor, MLSMR, MLSCN, NIH Roadmap, qHTS and NCGC
Potency is read from the fitted curve at half-maximal effect.

Activity change, negative = inhibition, inactive:
Cc1ccccc1CNC(=O)CCCn1nc(C)c2sc3ccccc3c2c1=O -10.6%, COC(=O)c1sccc1NC(=O)CCC1CCCC1 0.821% [at 76.4 µM], CCn1c2ccccc2c2cc(NC(=O)CNC)ccc21 -2.67% [at 76.4 µM], CCc1nn(CC(=O)N2CCN(c3ccc(Cl)cc3)CC2)c(=O)c2cc3occc3n12 -17.1%, O=C(CSCc1cnn(-c2ccccc2)c1-n1cccc1)NCc1ccccc1Br -1.5%, COc1ccc(-c2cc(C(F)(F)F)nc(SCC(=O)N(C)Cc3ccccc3)n2)cc1OC 7.48%, CCC(C)NC(=O)CSC1=Nc2ccccc2C2=NC(CCC(=O)NCc3ccco3)C(=O)N12 (centres undefined) 2.88% [at 76.4 µM], O=C(O)C1CCN(c2ccc([N+](=O)[O-])cc2[N+](=O)[O-])CC1 0.683% [at 76.4 µM], CCOc1ccc(CNC(=O)C2CCCN(S(=O)(=O)N(CC)c3ccc(OCC)cc3)C2)cc1 (centres undefined) -5.42%, CCn1cc(C(=O)NCCc2ccccc2)c(=O)c2cc(S(=O)(=O)N3CCCCCC3)ccc21 0.975%, CCOC(=O)c1c(NC(=S)NC)sc2c1CCCC2 -1.18% [at 76.4 µM], CCc1ccc(NC(=O)N2CCN(c3ccccc3)CC2)cc1 -8.22% [at 76.4 µM], O=C(Cn1nc(C(F)(F)F)c2c1CCCC2)Nc1ccc(Cl)cc1 9.38%, CN(C(=O)CSc1nc2ccc(NC(=O)COc3ccccc3)cc2s1)c1ccccc1 -5.51%, O=C(COC(=O)c1ccccc1C(=O)N1CCN(c2ccccc2)CC1)NCc1ccccc1 -1.56% [at 76.4 µM], O=C(Cc1c(Cl)cccc1Cl)NC1CC1 1.8% [at 76.4 µM], CCS(=O)(=O)N1CCc2cc(C(=O)N3CCN(c4ccccc4OC)CC3)ccc21 -12.8%, CCC1CCCCN1S(=O)(=O)c1ccc(NC(=O)c2cc(=O)c3ccccc3o2)cc1 (centres undefined) -6.07%, CCCOc1ccc(C2c3c(-c4ccccc4O)n[nH]c3C(=O)N2Cc2cccnc2)cc1 (centres undefined) -14.1%, COc1ccc(CNC(=O)c2cc3c(-c4ccccc4F)nn(C)c3s2)c(OC)c1 -14.3%, COC(=O)c1cc2occc2n1Cc1nc(-c2ccc(C)cc2)oc1C -11.8%, CCN(CC)c1ccc([N+](=O)[O-])cc1C(=O)O 11.9% [at 76.4 µM], O=C(CSC1=Nc2ccccc2C2=NC(CC(=O)NCc3ccco3)C(=O)N12)NCc1ccco1 (centres undefined) -6.09% [at 76.4 µM], Cc1cccc(OCCSc2nc3ccccc3n2CC(=O)N2CCCCC2)c1C 12%, CCC(C)(C)NC(=O)C1c2ccccc2Oc2ccccc21 -10.9% [at 76.4 µM], Cc1ccc(NC(=O)c2nc(S(=O)(=O)Cc3cccc(C)c3)ncc2Cl)cc1 9.9%, CC/C(C)=N/Nc1nc2sc3c(c2c(=O)[nH]1)CC(C)(C)OC3 1.15% [at 76.4 µM], O=C(CNC(=O)C1COc2ccccc2O1)N/N=C/c1cc(Br)c(O)c(Br)c1 (centres undefined) 1.03% [at 76.4 µM], Cn1cnc([N+](=O)[O-])c1Sc1ccccc1 1.08% [at 76.4 µM], O=C(Nc1nc2c(s1)CCCC2)c1ccccc1F -6.45%, COc1ccc2c(Sc3ccc(C)cc3)c(C(=O)NC(C)c3ccccc3)[nH]c2c1 (centres undefined) -10.9%, CCc1ccc(NC(=O)c2sc3nc4c(cc3c2N)CN(CC)CC4)cc1 0.0714%, COc1cccc(-c2nc(CS(=O)(=O)CC(=O)N3CCN(c4cc(C)ccc4C)CC3)c(C)o2)c1 -17%, O=S(=O)(NCCc1nnc2ccc(SCc3ccc(Cl)cc3Cl)nn12)c1ccccc1 -7.52%, CCC(O)CNc1nc(-n2nc(C)cc2C)nc2sc3c(c12)CC(C)(C)OC3 (centres undefined) -8.09% [at 76.4 µM], CNC(=S)Nc1ccc([N+](=O)[O-])cc1 1.96% [at 76.4 µM], CCOc1ccc(N(Cc2ccccc2)C(=O)c2nc(S(C)(=O)=O)ncc2Cl)cc1 13.6%, Cc1cc(C)c2c(-n3cccc3)c(NC(=O)OCc3ccccc3)sc2n1 -15.1% [at 76.4 µM], CCn1c2ccccc2c2cc(NC(=O)COC(=O)c3ccccc3Br)ccc21 11.5% [at 76.4 µM], CCc1ccc(NC(=O)Cn2c(=O)n(CCC(=O)NCc3ccc4c(c3)OCO4)c(=O)c3ccccc32)cc1 12.6%, Cc1ccccc1-c1nc(CS(=O)(=O)CC(=O)Nc2cc(Cl)cc(Cl)c2)c(C)o1 -7.14%, COC(=O)c1sccc1NC(=S)Nc1ccc(C)cc1 -7.72% [at 76.4 µM], Cc1ccc2nc(C)cc(N/N=C/c3ccc(F)cc3)c2c1 -2.53% [at 76.4 µM], O=C(O)c1[nH]c2ccccc2c1C(c1cccc(O)c1)c1c(C(=O)O)[nH]c2ccccc12 -1.4% [at 76.4 µM], CCCC(=O)Nc1c(O)c2ccccc2[nH]c1=O -14.1% [at 76.4 µM], O=S(=O)(c1ccc(Cl)cc1)c1nnn2c1nc(NC1CCCC1)c1sccc12 -2.29%, Cc1c(Cl)cccc1NC(=O)C1CCCN(C(=O)c2cnn(-c3ccccc3)c2-n2cccc2)C1 (centres undefined) -16.3%, c1cnn(-c2cc(N3CCOCC3)ncn2)c1 0.521% [at 76.4 µM], O=C(CN1C(=O)COc2ccc(Cl)cc21)Nc1ccc(N2CCOCC2)cc1 -8.28%, CCC(=O)N1CCc2cc(S(=O)(=O)NC(CC(C)C)C(=O)NCCc3cccc(C)c3)ccc21 (centres undefined) -7.4%, COc1cccc(NC(=O)CN2C(=O)c3ccccc3Sc3ncccc32)c1 -11.9%, O=C(c1ccc(C(F)(F)F)cc1)N1CCC(c2nc(-c3ccc(S(=O)(=O)N4CCCC4)cc3)no2)CC1 -13.7%, COc1ccccc1C(=O)NCCn1cc(SCc2ccccc2Cl)c2ccccc21 2.94%, CC(=O)c1ccc(NC(=O)Nc2ccc([N+](=O)[O-])cc2C)cc1 3.84% [at 76.4 µM], CCN(CC)S(=O)(=O)c1nnc(NC(=O)COc2ccccc2Cl)s1 -4.77%, COc1cccc(CC(=O)Nc2nc(-c3ccc(OC)c(OC)c3)cs2)c1 -2.53%, Cc1cc(NC(=O)C2CCC(CNS(=O)(=O)c3ccc(Br)s3)CC2)ccc1Br (centres undefined) -16.1%, CCOc1ccc(N(CC)S(=O)(=O)N2CCCC(C(=O)NCc3ccc(SC)cc3)C2)cc1 (centres undefined) 11.1%, NS(=O)(=O)c1ccc(Nc2nc(-c3ccccc3)cs2)cc1 15.4% [at 76.4 µM], Oc1ccccc1-c1nc2ccc(Cl)cn2c1Nc1ccc2c(c1)OCCO2 8.37%, CCOc1ccc(N2CC(C)Cn3c2nc2c3c(=O)n(Cc3c(F)cccc3Cl)c(=O)n2C)cc1 (centres undefined) 8.54%, COc1cc(Cl)c(NC(=O)CC(C)S(=O)(=O)c2cc3c(cc2C)NC(=O)CO3)c(OC)c1 (centres undefined) -5.92%, COc1ccc(NC(=O)c2sc(N)nc2-c2ccccc2)cc1 3.8% [at 76.4 µM], Cn1cnc([N+](=O)[O-])c1Sc1n[nH]c(N)n1 -4.82% [at 76.4 µM], S=C(NCCc1ccccc1)N1CCCCC1 4.13% [at 76.4 µM], Cc1cc(Nc2ccccc2)n(C(=O)c2ccc(N)cc2)n1 -16% [at 76.4 µM], COc1ccc(CCNC(=O)c2cc(=O)c3c(C)cc(C)cc3o2)cc1OC 12.6%, Cc1cccc(C(=O)NCCc2nc3ccccc3n2Cc2ccccc2Cl)c1 -12%, Cc1nc2nc(NCc3cccc(Br)c3)[nH]n2c(=O)c1Cc1ccccc1 6.3%, Cc1cccc(NC(=O)c2cc3c(C)nn(-c4ccccc4)c3s2)c1 -2.14%, CC(=O)c1c(C)n(S(=O)(=O)c2ccc(Cl)cc2)c2ccc(NS(=O)(=O)c3ccc(Cl)cc3)cc12 -15.1%, Nc1ccc(Nc2ccccc2)cc1 -24.5% [at 76.4 µM], CCN1C(=O)c2cccc3c(S(=O)(=O)Nc4ccccc4O)ccc1c23 -4.12% [at 76.4 µM], COc1ccc(-c2cn3nc(N4CCCC(C(=O)NCCCOC(C)C)C4)sc3n2)cc1 (centres undefined) 4.17%, Cc1nn(C(C)C(=O)NCCc2ccccc2)c(=O)c2c1sc1ccccc12 (centres undefined) -10.3%, O=C(Nc1ccc2nc(SCCOc3ccccc3)sc2c1)c1ccco1 -5.61%, O=C(CN1CCN(c2ccccc2)CC1)Nc1ccc(F)cc1 -5.55% [at 76.4 µM], O=[N+]([O-])c1ccc(N/N=C/c2ccccc2)cc1 -6.86% [at 76.4 µM], CCc1ccc(C(=O)CC2(O)C(=O)N(CCc3ccccc3)c3ccc(Br)cc32)cc1 (centres undefined) -5.36%, Cc1ccc(Cl)cc1NC(=O)/C(C#N)=C\c1cn(Cc2ccc(F)cc2)c2ccccc12 6.62%, COc1ccc(Cn2c(=O)n(-c3ccccc3C)c(=O)c3c4c(sc32)CN(C(C)=O)CC4)cc1 -9.25%, CCCOc1cccc(C(=O)Nc2cccc(NC(=O)c3ccc(C(C)(C)C)cc3)c2)c1 -11.6%, O=C1CC(=O)Nc2cc(S(=O)(=O)N3CCN(c4cccc(C(F)(F)F)c4)CC3)ccc2N1 -10.2% [at 76.4 µM]

Potency, active:
Oc1ccc(N2CCN(C(=S)NCc3ccccc3)CC2)cc1 3.16 µM, O=C(N/N=C/c1ccc(O)c(O)c1)C1c2ccccc2Oc2ccccc21 14.1 µM, CCOc1ccc(CNC(=O)C2CCN(c3nnc(-n4cccc4CNc4ccc(C)cc4)s3)CC2)cc1OC 31.6 µM, Cc1cc(Nc2ccccc2)n(CCC#N)n1 19.8 µM, Cn1cnc([N+](=O)[O-])c1Nc1ccccc1O 7.88 µM, Cc1c(CC(=O)N2CCN(C(=O)C3COc4ccccc4O3)CC2)c(=O)oc2c(O)c(O)ccc12 (centres undefined) 6.31 µM, Oc1ccc(/C=N/Nc2ccc(C(F)(F)F)cn2)cc1O 3.52 µM, O=C(NNS(=O)(=O)c1ccccc1C(F)(F)F)c1cc2ncc(C(F)(F)F)cc2s1 28.2 µM, CCn1c2ccccc2c2cc(NC(=S)N3CCOCC3)ccc21 12.5 µM, CCN(CC)S(=O)(=O)c1cc([N+](=O)[O-])ccc1NNC(=O)Nc1ccccc1 28.2 µM, COc1ccc(CNC(=O)c2ccc(NC(=O)N3CC4CCCN4c4ccccc43)cc2)cc1 (centres undefined) 17.8 µM, COc1ccc2c(c1)C(C)=CC(C)(C)N2C(=O)Nc1ccccc1 35.5 µM, O=C(O)/C=C/C(=O)NNc1ccc([N+](=O)[O-])cc1 14 µM, CC(=O)N1CCN(c2ccc(NCc3ccc(C(C)C)cc3)cc2)CC1 31.6 µM, COc1ccc(N2CCN(S(=O)(=O)c3ccc4c(c3)CC(=O)N4)CC2)cc1 59.8 µM, Cn1c(SCC(=O)N/N=C/c2ccc(O)c(O)c2)nc2ccccc21 8.91 µM, Cc1cccc2nc(-c3ccc(Cl)s3)c(Nc3ccc4c(c3)OCCO4)n12 7.94 µM, CC(C)C1N=C2c3ccccc3N=C(SCC(=O)c3ccc(O)c(O)c3)N2C1=O (centres undefined) 12.5 µM, Cc1cc(C)c2c(-n3cccc3)c(C(=O)NNS(=O)(=O)c3ccc(F)cc3)sc2n1 31.6 µM, C/C(=N\O)C1(C)N(O)C(C)(C)C(c2ccc(Br)cc2)=[N+]1[O-] (centres undefined) 6.26 µM, CCOC(=O)c1c(/N=C/c2cc(C)ccc2O)sc2c1CCC2 10 µM
